Experimental findings from PubChem BioAssay (EPA / NIEHS) are described below.

Assay [1] in a line: ATG_TCF_b_cat_CIS: Attagene CIS-FACTORIAL HepG2 Assay for human T-Cell-Factor with beta-catenin (TCF/b-cat) (AID 2282965). The settings on record: HepG2 TCF/beta-catenin cis-reporter transcription, actives raise or lower the signal. A digest of the protocol:
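Using capillary electrophoresis as the read-out, labelled reporter cDNA fragments from transiently transfected HepG2 were sized and quantified. Exposure lasted 24 hours; activity in either direction was referenced to DMSO.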

Assay [2] is described as follows: ATG_TAL_CIS: Attagene CIS-FACTORIAL HepG2 Assay for human TAL Basal Promoter (AID 2282966).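 Also: background control endpoint measuring basal TAL promoter reporter mRNA not a specific factor.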 The settings on record: HepG2 Attagene cis-factorial TAL promoter reporter; actives raise or lower the signal. The method in brief: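 After 24 hours of chemical exposure, transfected HepG2 cells yielded RNA that was converted to 6-FAM-labelled, HpaI-digested reporter fragments for capillary electrophoresis. Values derive from bidirectional fitting against DMSO controls.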

Assay [3] is described as follows: ATG_TGFb_CIS: Attagene CIS-FACTORIAL HepG2 Assay for human Transforming Growth Factor (TGF) (AID 2282967). To be noted: HepG2 Attagene CIS TGFb reporter, mRNA transcription; actives raise or lower the signal. A digest of the protocol:
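HepG2 cells transiently transfected with cis-promoter-driven multiple reporter units measure endogenous TF activity; reporter mRNA quantified at 24 h by RT-PCR, FAM labeling, HpaI digestion and capillary electrophoresis. Bidirectional fit vs DMSO.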

Assay [4] addresses Nuclear receptor subfamily 1 group I member 3 (Homo sapiens) (UniProt Q14994). As to the kind of experiment: ATG_CAR_TRANS: Attagene TRANS-FACTORIAL HepG2 Assay for human Constitutive Androstane Receptor (CAR) (AID 2282969; active = hit-call score of the fitted dose curve at least 0.9, where 1 is the maximum;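 also: activators raise reporter mRNA above DMSO so AC50 marks induction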). The settings on record: HepG2 Attagene TRANS-FACTORIAL CAR reporter. The method in brief:
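Steps: transient transfection of HepG2 with multiple GAL4-UAS reporter units; 24 h compound incubation; RNA isolation, RT-PCR, 6-FAM primer extension, HpaI digest; capillary electrophoresis. Gain-of-signal relative to DMSO negative control.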

In assay [5] the target is X-box-binding protein 1 (Homo sapiens) (UniProt P17861). As to the kind of experiment: ATG_Xbp1_CIS: Attagene CIS-FACTORIAL HepG2 Assay for human X-box Binding Protein 1 (XBP1) (AID 2282972). The settings on record: HepG2 XBP1 cis-element reporter, Attagene multiplex; actives raise or lower the signal. A digest of the protocol: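 Changes in reporter transcript abundance, read by RT-PCR and capillary electrophoresis, reflect endogenous transcription factor activity. Transfected HepG2 cells received compound for 24 hours; DMSO defined baseline for bidirectional analysis.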

For assay [6], the target named is Androgen receptor (Homo sapiens) (UniProt P10275). As to the kind of experiment: ATG_AR_TRANS: Attagene TRANS-FACTORIAL HepG2 Assay for human Androgen Receptor (AR) (AID 2282973; active = hit-call score of the fitted dose curve at least 0.9, where 1 is the maximum). The settings on record: HepG2 Attagene TRANS-FACTORIAL AR reporter transcription. Here is the method:
ATG_TRANS is a cell-based, multiplexed-readout assay that uses HepG2, a human liver cell line, with measurements taken at 24 hours after chemical dosing in a 24-well plate.ATG_AR_TRANS is one of 30 assay component(s) measured or calculated from the ATG_TRANS assay. It is designed to make measurements of mRNA induction, a form of inducible reporter, as detected with fluorescence intensity signals by Reverse transcription polymerase chain reaction (RT-PCR) and Capillary electrophoresis technology.Data from the assay component ATG_AR_TRANS was analyzed into 1 assay endpoint. This assay endpoint, ATG_AR_TRANS, was analyzed in the positive analysis fitting direction relative to DMSO as the negative control and baseline of activity. Using a type of inducible reporter, measures of mRNA for gain-of-signal activity can be used to understand the reporter gene at the transcription factor-level as they relate to the gene AR. Furthermore, this assay endpoint can be referred to as a primary readout, because this assay has produced multiple assay endpoints where this one serves a reporter gene function. To generalize the intended target to other relatable targets, this assay endpoint is annotated to the nuclear receptor intended target family, where the subfamily is steroidal.
Human liver HepG2 cells are transiently transfected with multiple reporter transcription units (MRTUs) in 6-well plates using FuGene 6 reagent (Roche; 3 ml FuGene/1 mg DNA). The MRTU constructs are regulated by a cis-regulating element (promoter). […] A major difference between the CIS and TRANS system is that in CIS activities of endogenous TFs are measured, whereas the TRANS assay evaluates changes in activities of exogenous, chimeric NR-Gal4 proteins. […] At the end of 24 hour incubation, total RNA was isolated using TriZol reagent (Invitrogen). The isolated RNA is then reverse-transcribed using oligo(dT) primer and Mo-MLV reverse transcriptase (Invitrogen) with DNAse I (Ambion) treatment for 30 min. The one-tenth of the produced cDNA was amplified by PCR using Taq DNA polymerase (Invitrogen) and two reporter sequence-specific primers. The PCR products were fluorescently labeled by primer extension with 6-arboxyfluorescein (6-FAM) 5'-labeled reporter sequence-specific primer (2 min at 95 C, 20 s at 68 C and 10 min at 72 C) and these products were digested with 5U of HpaI (New England Biolabs) for 2h at 37 C. The fragments were purified using Qiaquick PCR columns (Qiagen), analyzed on an ABI 3130xL genetic analyzer (Applied Biosystems) with peak positions identified by using a set of X-rhodamine (ROX)-labeled MapMarker1000 molecular weight standards (BioVentures). The raw capillary electrophoresis data was processed using Attagraph software (Attagene).

Assay [7] in a line: ATG_M_19_TRANS: Attagene TRANS-FACTORIAL HepG2 Assay for M19 Transcription Factor (Internal Marker) (AID 2282974; active = hit-call score of the fitted dose curve at least 0.9, where 1 is the maximum). The settings on record: HepG2 Attagene TRANS-FACTORIAL M19 internal marker reporter. A digest of the protocol: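 After transfection of HepG2 with GAL4-UAS-driven reporter constructs, cells are dosed for 24 h. Total RNA is reverse-transcribed, reporter sequences PCR-amplified and labelled, then HpaI-digested and sized by capillary electrophoresis.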

For assay [8], the target named is Estrogen receptor (Homo sapiens) (UniProt P03372). As to the kind of experiment: ATG_ERa_TRANS: Attagene TRANS-FACTORIAL HepG2 Assay for human Estrogen Receptor alpha (ERa) (AID 2282970; active = hit-call score of the fitted dose curve at least 0.9, where 1 is the maximum). To be noted: HepG2 Attagene TRANS ERa GAL4 reporter, mRNA. A digest of the protocol:
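Liver-derived HepG2 cells expressing chimeric nuclear receptor-Gal4 proteins from transient transfection were exposed for 24 hours. Gain of reporter mRNA signal versus DMSO, read by capillary electrophoresis of FAM-labelled PCR products, was recorded.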

The target of assay [9] is Steroid hormone receptor ERR1 (Homo sapiens) (UniProt P11474). Briefly: ATG_ERRa_TRANS: Attagene TRANS-FACTORIAL HepG2 Assay for human Estrogen-Related Receptor alpha (ERRa) (AID 2282971; active = hit-call score of the fitted dose curve at least 0.9, where 1 is the maximum). To be noted: HepG2 Attagene TRANS reporter, ERRa transactivation. The method in brief:
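Reporter transcript induction was quantified by RT-PCR and capillary electrophoresis of FAM-labelled, HpaI-cut products after 24 h treatment of HepG2 cells carrying transiently transfected GAL4-UAS reporter units and an exogenous ERRa-Gal4 fusion; activity scored as increase over DMSO.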

Each structure is given as a SMILES string. Several values for one entry are separate records, joined by “and”; a condition that tells them apart may be missing. Equal entries are not always repeated. Results filed as inconclusive are left out. Where a structure was tested more than once in an assay, its records may differ in their call. Activity calls are given as the source filed them. The calls were made as follows, unless noted: active = hit-call score of the fitted dose curve at least 0.9, where 1 is the maximum; inactive = score below 0.9.

Androgen receptor (Homo sapiens), sequence (P10275 whole entry, looked up): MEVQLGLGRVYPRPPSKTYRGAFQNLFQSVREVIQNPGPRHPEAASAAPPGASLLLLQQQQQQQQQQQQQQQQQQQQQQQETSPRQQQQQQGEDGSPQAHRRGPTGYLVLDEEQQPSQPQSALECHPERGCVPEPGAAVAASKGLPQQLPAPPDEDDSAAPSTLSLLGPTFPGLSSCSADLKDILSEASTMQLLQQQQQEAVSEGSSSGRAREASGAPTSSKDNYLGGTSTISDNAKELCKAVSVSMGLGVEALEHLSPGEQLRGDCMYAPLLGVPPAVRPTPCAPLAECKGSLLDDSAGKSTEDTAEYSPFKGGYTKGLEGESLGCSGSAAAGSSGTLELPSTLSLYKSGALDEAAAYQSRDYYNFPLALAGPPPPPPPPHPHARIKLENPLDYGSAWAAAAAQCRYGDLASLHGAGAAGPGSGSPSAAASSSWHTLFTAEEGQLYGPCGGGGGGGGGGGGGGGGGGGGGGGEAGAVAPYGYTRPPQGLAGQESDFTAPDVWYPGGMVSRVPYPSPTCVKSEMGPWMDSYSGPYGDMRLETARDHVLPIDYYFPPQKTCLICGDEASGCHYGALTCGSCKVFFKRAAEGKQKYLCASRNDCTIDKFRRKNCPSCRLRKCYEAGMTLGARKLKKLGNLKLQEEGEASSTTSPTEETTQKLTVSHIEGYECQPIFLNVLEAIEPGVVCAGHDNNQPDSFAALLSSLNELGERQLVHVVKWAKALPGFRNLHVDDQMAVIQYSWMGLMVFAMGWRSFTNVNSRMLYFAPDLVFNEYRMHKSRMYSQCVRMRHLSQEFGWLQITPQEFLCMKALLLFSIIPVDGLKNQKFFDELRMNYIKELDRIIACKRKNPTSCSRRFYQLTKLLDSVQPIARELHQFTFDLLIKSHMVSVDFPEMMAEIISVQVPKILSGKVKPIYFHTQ
Steroid hormone receptor ERR1 (Homo sapiens), sequence (P11474 whole entry, looked up, the tested form may be a part): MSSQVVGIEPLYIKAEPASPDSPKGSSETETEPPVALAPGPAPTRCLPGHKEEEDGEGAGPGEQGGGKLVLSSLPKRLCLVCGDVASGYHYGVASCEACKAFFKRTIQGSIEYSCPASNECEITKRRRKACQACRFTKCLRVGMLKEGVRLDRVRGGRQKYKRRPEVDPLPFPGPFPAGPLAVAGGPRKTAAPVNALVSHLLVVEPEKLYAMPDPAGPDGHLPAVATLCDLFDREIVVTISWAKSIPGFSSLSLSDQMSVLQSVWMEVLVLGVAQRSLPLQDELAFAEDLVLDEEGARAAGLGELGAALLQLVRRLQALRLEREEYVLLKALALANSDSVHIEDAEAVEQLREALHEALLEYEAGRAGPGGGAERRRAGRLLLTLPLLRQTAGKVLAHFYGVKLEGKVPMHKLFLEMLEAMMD
Nuclear receptor subfamily 1 group I member 3 (Homo sapiens), sequence (Q14994 whole entry, looked up, the tested form may be a part): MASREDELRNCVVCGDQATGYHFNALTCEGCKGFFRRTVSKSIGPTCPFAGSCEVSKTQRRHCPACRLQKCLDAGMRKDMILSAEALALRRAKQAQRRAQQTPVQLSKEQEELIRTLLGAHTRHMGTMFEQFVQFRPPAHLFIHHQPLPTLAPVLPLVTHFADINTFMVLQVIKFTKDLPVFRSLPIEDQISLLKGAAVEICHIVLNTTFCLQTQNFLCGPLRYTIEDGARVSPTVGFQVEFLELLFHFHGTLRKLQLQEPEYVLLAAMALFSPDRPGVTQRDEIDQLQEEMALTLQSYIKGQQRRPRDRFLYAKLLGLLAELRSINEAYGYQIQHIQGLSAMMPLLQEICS
X-box-binding protein 1 (Homo sapiens), sequence (P17861 whole entry, looked up): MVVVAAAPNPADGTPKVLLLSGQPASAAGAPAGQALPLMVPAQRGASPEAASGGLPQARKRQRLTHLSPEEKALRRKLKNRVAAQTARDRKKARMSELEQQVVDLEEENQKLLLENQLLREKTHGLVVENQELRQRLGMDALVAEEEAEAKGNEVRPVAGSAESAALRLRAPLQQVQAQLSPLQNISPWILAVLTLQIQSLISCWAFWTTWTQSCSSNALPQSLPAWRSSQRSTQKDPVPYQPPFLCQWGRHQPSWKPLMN
Estrogen receptor (Homo sapiens), sequence (P03372 whole entry, looked up, the tested form may be a part): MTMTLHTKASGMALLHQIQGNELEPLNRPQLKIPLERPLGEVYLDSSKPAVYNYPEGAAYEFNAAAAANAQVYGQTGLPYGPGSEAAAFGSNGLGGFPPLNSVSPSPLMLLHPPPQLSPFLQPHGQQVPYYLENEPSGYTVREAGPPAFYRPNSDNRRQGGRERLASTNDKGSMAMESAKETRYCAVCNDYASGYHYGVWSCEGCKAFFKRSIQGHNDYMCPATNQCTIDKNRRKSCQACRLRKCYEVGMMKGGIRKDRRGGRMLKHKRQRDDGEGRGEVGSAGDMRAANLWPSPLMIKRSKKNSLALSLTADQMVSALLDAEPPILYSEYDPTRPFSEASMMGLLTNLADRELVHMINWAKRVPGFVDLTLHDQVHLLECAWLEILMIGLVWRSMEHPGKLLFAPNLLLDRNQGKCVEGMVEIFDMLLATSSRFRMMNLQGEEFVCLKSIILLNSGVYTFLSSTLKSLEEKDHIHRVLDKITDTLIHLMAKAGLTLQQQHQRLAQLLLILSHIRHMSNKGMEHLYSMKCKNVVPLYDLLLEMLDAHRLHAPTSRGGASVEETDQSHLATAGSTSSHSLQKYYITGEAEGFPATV

What is called AC50 is the concentration giving half of the maximal activity seen. `Oc1ccc(Cl)cc1Cc1ccccc1`: the AC50 is 16.4 µM (active) in [1]; 7.32 µM (active) and 11.2 µM (active) and 15.9 µM (active) in assay [5]. In addition, the outcome in assay [1], in assay [2], in assay [3], in [4], in assay [5] and in assay [6] was inactive. Besides, in assay [7], the result was inactive.

With `COC(=O)c1ccccc1S(=O)(=O)NC(=O)N(C)c1nc(C)nc(OC)n1`, the compound was called inactive in assay [1], in assay [2], in [3], in assay [4] and in assay [5].

Regarding `CC(C)(C)C(O)C(Oc1ccc(Cl)cc1)n1cncn1` (stereo not given), the result in [1], in [2], in assay [3], in assay [4], in assay [5] and in [7] was inactive.

As to `O=C(NC(=O)c1c(F)cccc1F)Nc1ccc(OC(F)(F)C(F)OC(F)(F)F)c(Cl)c1` (stereo not given), the outcome in assay [1], in [2], in [3], in assay [8] and in assay [5] was inactive.

Turning to `CC(C)(C)C(O)/C(=C\c1ccc(Cl)cc1Cl)n1cncn1` (stereo not given), the call in assay [1], in assay [2], in assay [3], in [4], in [8] and in assay [5] was inactive. Moreover, the compound was called inactive in assay [7].

Take `CC1(c2ccc(Oc3ccccc3)cc2)OC(=O)N(Nc2ccccc2)C1=O` (stereo not given): the result in assay [1], in assay [2], in [3], in [8], in assay [9] and in [5] was inactive. In addition, in assay [7], the compound was called inactive.

Consider `O=C(O)CCCOc1ccc(Cl)cc1Cl`, for which the call in [1], in assay [2], in assay [3], in [4], in assay [5] and in [6] was inactive. Also, the call in assay [7] was inactive.

On to `CC(C)N(C(=O)COc1nnc(C(F)(F)F)s1)c1ccc(F)cc1`, for which the outcome in assay [1], in [2], in assay [3], in assay [8] and in assay [7] was inactive. Moreover, in assay [5], the AC50 is 29.7 µM (active).

Consider `CCOc1nc(NC)nc(NC(=O)NS(=O)(=O)c2ccccc2C(=O)OC)n1`, for which the compound was called inactive in assay [1], in [2], in assay [3], in assay [4], in assay [9] and in assay [5]. For the same compound, the compound was called inactive in assay [7].

`C#CCN1C(=O)COc2cc(F)c(N3C(=O)C4=C(CCCC4)C3=O)cc21`: the result in [1], in [2], in assay [3], in assay [4], in assay [8] and in [5] was inactive. For the same compound, the result in [6] and in assay [7] was inactive.

Regarding `CC[C@H](C)[C@H]1O[C@]2(C=C[C@@H]1C)C[C@@H]1C[C@@H](C/C=C(\C)[C@@H](O[C@H]3C[C@H](OC)[C@@H](O[C@H]4C[C@H](OC)[C@@H](O)[C@H](C)O4)[C@H](C)O3)[C@@H](C)/C=C/C=C3\CO[C@@H]4[C@H](O)C(C)=C[C@@H](C(=O)O1)[C@]34O)O2` (tested in a mixture with another compound), the compound was called inactive in [1], in assay [2], in assay [3], in assay [8], in [9] and in assay [5]. Moreover, the outcome in [7] was inactive.

`COP(=O)(OC)OC=C(Cl)Cl`: the result in [1], in assay [2], in assay [3] and in assay [8] was inactive. Moreover, the AC50 in assay [5] is 25.1 µM (active).

In the case of `CN1CSC(=S)N(C)C1`, the compound was classed as inactive in assay [1], in assay [2], in [3], in assay [4] and in [9]. In assay [5], the AC50 was 50 µM (active).

On to `COC(=O)c1ccccc1S(=O)(=O)NC(=O)Nc1nc(C)nc(OC)n1`, for which the compound was called inactive in [1], in [2], in assay [3], in assay [5] and in assay [7].
